The list is not random: actives were taken first. Their share in the collection is about 0.9%.
RN4220 kill: kills Staphylococcus aureus RN4220. S. aureus RN4220 growth, OD600, 16 h. inhibition, % (test concentration not listed). 330,000 tested, 0.33% active. AID 1259311; in the data active = inhibition above about 85%;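 also: plate controls were untreated cells for no effect and reference antibiotic for full effect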
ugtP null kill: growth inhibition of S. aureus ugtP deletion strain | S. aureus RN4220 ugtP deletion, OD600 growth, 16 h | growth inhibition, % (concentration not given with the values) | 330,000 tested, 0.54% active | AID 1259309; in the data active = growth inhibition above about 68%;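 also: plate controls were untreated wells for no effect and antibiotic for full effect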
Mtb bLac sens: beta-lactam sensitization of Mtb H37Rv; M. tuberculosis H37Rv growth with meropenem, percent inhibition; inhibition, % at 25 µM; 330,000 tested, 0.27% active; AID 434955;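 also: growth measured after seven days incubation then overnight dye step; 0% = bacteria only wells and 100% = bacteria with antibiotic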
BioA inh-1: inhibitors of Mycobacterium tuberculosis BioA enzyme. purified M. tuberculosis BioA enzyme, plate reader. inhibition, % at 9.99 µM. 360,000 tested, 0.096% active; in the data active = inhibition above about 40%; inconclusive = no clear call, values can overlap the other calls
PfHsp40 rescue: restores yeast growth despite PfHsp40 toxicity | S. cerevisiae expressing PfHsp40, growth rescue, ATP luminescence | growth rescue, % at 12.5 µM | 340,000 tested, 0.68% active; in the data active = growth rescue above about 28%, passing the limit was not always enough; inconclusive = no clear call, values can overlap the other calls;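 also: yeast W303a lacking pdr1 and pdr3 grown in galactose medium; growth measured after three days at 30 °C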
BioA inh-2: blocks M. tuberculosis BioA aminotransferase; shares compounds with BioA inh-1; purified BioA enzyme, plate reader, dose response; max activity, %; 310 tested, under 10 active; AID 651679;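 also: top concentration of the dilution series was 10 µM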
Target sequence (P9WQ81 whole entry, looked up): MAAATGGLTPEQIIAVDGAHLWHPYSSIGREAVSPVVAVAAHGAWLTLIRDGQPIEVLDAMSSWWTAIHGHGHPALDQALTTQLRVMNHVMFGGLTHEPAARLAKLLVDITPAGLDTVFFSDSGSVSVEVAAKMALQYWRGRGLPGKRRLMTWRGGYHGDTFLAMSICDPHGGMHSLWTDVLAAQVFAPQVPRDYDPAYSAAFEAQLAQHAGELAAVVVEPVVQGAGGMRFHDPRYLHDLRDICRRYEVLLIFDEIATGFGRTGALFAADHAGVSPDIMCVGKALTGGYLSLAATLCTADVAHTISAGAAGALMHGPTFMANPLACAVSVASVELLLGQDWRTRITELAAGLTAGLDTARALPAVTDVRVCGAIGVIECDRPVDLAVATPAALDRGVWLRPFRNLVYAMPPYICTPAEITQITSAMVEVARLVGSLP
HepG2 tox 2: cytotoxicity in HepG2 cells. shares compounds with BioA inh-1. plate reader. 310 tested, under 10 active. max activity, %
NIH3T3 tox 5: NIH3T3 viability loss; shares compounds with BioA inh-1; NIH3T3 cytotoxicity, plate reader; activity change, negative = cytotoxicity, % at 26 µM; 310 tested, under 10 active; AID 651900
* hit, by the source's call; i = inactive; ? = inconclusive; · = not tested or not shown; [ ] = remark or other dose. Unless noted, no rule for the calls is given here.

SMILES	RN4220 kill	ugtP null kill	Mtb bLac sens	BioA inh-1	PfHsp40 rescue	others
Cc1cc(-c2ccccc2)cc(-c2ccccc2)[n+]1CCc1ccccc1	6	-7	-16	7	0
COc1c2ccoc2c(OCC(O)C(C)(C)O)c2oc(=O)ccc12 (stereo not given)	2	-1	·	·	·
O=C(O)c1ccccc1C(=O)Nc1ccccc1	2	-1	11	-2	1
O=[N+]([O-])c1cc(C(F)(F)F)ccc1NCCc1c[nH]c2ccc(O)cc12	4	12	·	-1	484*
C[C@@H]1CN([C@@H](C)CO)C(=O)c2cc(C#Cc3cccnc3)cnc2O[C@H]1CN(C)S(C)(=O)=O	·	·	·	74*	·	BioA inh-2=6;HepG2 tox 2=i;NIH3T3 tox 5=1
C[C@@H](C(=O)N1CCN(Cc2ccc3c(c2)OCO3)CC1)n1nnc2ccccc2c1=O	4	2	0	70*	-1	BioA inh-2=-9;HepG2 tox 2=-10;NIH3T3 tox 5=-2
O=C(Nc1ccc(F)cc1)NC1CCN(Cc2nnnn2Cc2ccco2)CC1	-1	-1	-4	74*	-1	BioA inh-2=6;HepG2 tox 2=?;NIH3T3 tox 5=0
COC1C=CC23c4cc5c(cc4CO[C@]2(O)CN(C)C3C1)OCO5 (stereo not given in full)	7	7	·	·	·
COc1cccc(-c2ccc3ncnc(NCc4cccc(C)c4)c3c2)c1	-15	-9	99	-1	0
O=C(C[C@@H]1C[C@@H]2c3cc(NC(=O)c4cccnc4)ccc3O[C@@H]2[C@@H](CO)O1)NCCc1ccccc1	·	·	·	41*	·	BioA inh-2=-4;HepG2 tox 2=i;NIH3T3 tox 5=-5[23.5 µM]
Cc1ccc(CSc2nc3c(c(N(C)C)n2)CCCC3)cc1	5	-11	85	-1	1
Cc1ccc(NC(=O)CSc2nc(=O)n(CCCN3CCOCC3)c3c2CCCC3)cc1F	6	14	1	47*	-1	BioA inh-2=2;HepG2 tox 2=9;NIH3T3 tox 5=7
CCOC(=O)C1C2COc3ccc(Br)cc3C2N2C(=O)N(c3ccc(F)cc3)C(=O)[C@]12C (stereo not given in full)	-2	5	·	·	·
O=C(N[C@H]1CC[C@@H](CCn2cc(-c3cccnc3)nn2)O[C@@H]1CO)c1ccccc1F	·	·	·	55*	·	BioA inh-2=8;HepG2 tox 2=i;NIH3T3 tox 5=7
CC(Cl)=CCn1c(N2CCCC2)nc2c1c(=O)[nH]c(=O)n2C	8	-3	·	·	·
CC(C)C(NC(=O)OCc1ccccc1)C(=O)NC(C=O)Cc1ccccc1 (stereo not given)	3	-2	·	·	·
CNC(=O)C[C@H]1CC[C@@H]2[C@H](COC[C@@H](O)CN2C(=O)Nc2ccc(Cl)c(Cl)c2)O1	·	·	·	83*	·	BioA inh-2=-6;HepG2 tox 2=i;NIH3T3 tox 5=-7
O=C(CSc1ccc(-c2cccnc2)nn1)N1CCCc2ccccc21	8	13	-2	·	·
COc1ccc(OC)c(Nc2cc(C(=O)NCCCN3CCOCC3)c3ccccc3n2)c1	4	-1	-5	-2	-1
CN1CC2C(c3ccc(C(F)(F)F)cc3)C3(c4cccnc4)CC2(C3)C1c1ccccc1 (stereo not given)	4	-1	·	·	·
O=C(Nc1ccccc1)N1CCN(Cc2ccc3c(c2)OCO3)CC1	3	-1	-1	76*	-1	BioA inh-2=7;HepG2 tox 2=?;NIH3T3 tox 5=?
CCC(=O)NC(c1cc(Cl)c2cccnc2c1O)C(C)C (stereo not given)	-3	-18	10	0	247*
O=C(CSc1nnc(-c2ccccc2)n1Cc1ccccc1)N1CCOCC1	3	-2	-6	·	1
CC(C)C=C1CCCCC1N(C)C(=O)NC(C)C (stereo not given)	2	0	·	·	·
C#CCOCCOCCOCCNc1nc(N2CCN(C(=O)C(CCCCN)n3cc(C(N)CC(C)C)nn3)CC2)nc(N2CCN(C(=O)C(C(C)CC)n3cc(C(N)CC(C)C)nn3)CC2)n1 (stereo not given)	1	3	·	·	·
SMILES	RN4220 kill	ugtP null kill	Mtb bLac sens	BioA inh-1	PfHsp40 rescue	others
CCOc1ccc(C(=O)Nc2cc3c(cc2N2CCCC2)n(CC)c(=O)n3CC)cc1OCC	-1	-8	99	57*	-1	BioA inh-2=-10;HepG2 tox 2=-12;NIH3T3 tox 5=-14
NC(=O)C1=CC(c2coc3ccccc3c2=O)CC(OCCCCO)O1 (stereo not given)	7	1	·	·	·
O=C(Nc1ncc2c(n1)CC(c1cccc(Cl)c1)CC2=O)c1ccco1 (stereo not given)	4	7	-5	61*	1	BioA inh-2=-5;HepG2 tox 2=16;NIH3T3 tox 5=0
C[C@H](CO)N1C[C@H](C)[C@@H](CN(C)Cc2ccc3c(c2)OCO3)Oc2ccc(NC(=O)Cn3cnnn3)cc2CC1=O	·	·	·	48*	·	BioA inh-2=10;HepG2 tox 2=i;NIH3T3 tox 5=-9[23.5 µM]
C=CCn1c(SC(F)F)nc2scc(-c3ccco3)c2c1=O	7	95*	1	1	-2
Cc1ccc(C)c(N2CCN(C(=O)c3ccc(CS(=O)Cc4ccc(Cl)cc4)o3)CC2)c1 (stereo not given)	-3	49	8	3	4
O=C(O)CCS(=O)(=O)c1nc(-c2cccs2)cc(C(F)(F)F)n1	4	11	·	57*	-1	BioA inh-2=-7;HepG2 tox 2=-9;NIH3T3 tox 5=-2
COc1cccc(NC(=O)N2C[C@H](O)COC[C@@H]3O[C@@H](CC(=O)N(C)C)CC[C@H]32)c1	·	·	·	99*	·	BioA inh-2=17;HepG2 tox 2=i;NIH3T3 tox 5=4
O=C(/C=C1\C(=O)Nc2ccccc21)/C=C1\C(=O)Nc2ccccc21	15	-2	·	-1	0
N=c1c2c(-c3ccccc3)c(-c3ccccc3)n(Cc3ccco3)c2ncn1CCCN1CCOCC1	-3	6	81	·	0
CC1CCC(=O)N(CC(C)CC#N)CC1 (stereo not given)	6	2	·	·	·
c1ccc(CSC2=NNC(c3ccccn3)S2)cc1 (stereo not given)	5	7	12	·	93*
O=C1c2ccccc2C(=O)N1CCCCc1cn(CC2CCC(C3CCC(Cn4cc(CCCCN5C(=O)c6ccccc6C5=O)nn4)O3)O2)nn1 (stereo not given)	6	10	·	·	·
COc1ccc(Cl)cc1N1C(=O)CC(N2CCc3ccccc32)C1=O (stereo not given)	4	7	-7	-1	43*
Cc1nc2sc(C(c3ccco3)N3CCN(c4ccccc4F)CC3)c(O)n2n1 (stereo not given)	5	4	-4	1	0
COC(=O)C[C@@H]1C[C@@H]2c3cc(NC(=O)c4cccnc4)ccc3O[C@@H]2[C@@H](CO)O1	·	·	·	51*	·	BioA inh-2=4;HepG2 tox 2=i;NIH3T3 tox 5=7
Cc1nc2nc(SCC(=O)N3CCC4(CC3)OCCO4)nn2c(C)c1Cc1ccccc1	2	0	9	74*	-1	BioA inh-2=-9;HepG2 tox 2=25;NIH3T3 tox 5=8
CCC(=O)Nc1cccc(C2=NOC3(C2)CC(C(N)=O)N(C(=O)CC(c2ccccc2)c2ccccc2)C3)c1 (stereo not given)	2	-2	·	·	·
COc1ccc2cnn(Cc3ccccc3)c(=O)c2c1OC	-16	0	-7	·	-1
CCCOc1ccc(C=NNC(=O)c2ccc(Cn3cc([N+](=O)[O-])cn3)o2)cc1	0	-6	·	·	·
Cc1ccc(S(=O)(=O)NCCCCCC(N)=O)cc1	2	1	-8	0	0

High-throughput results (PubChem BioAssay)
